Experimental findings from ChEMBL document CHEMBL3988442, “University of Dundee, Small-Polar-MMV Screening Library” (2021) are described below.

Holding throughout (parameters): scale not given: direction of the effect not stated beside the values
The target of experiment [1] is Protein translocase subunit SecA (Escherichia coli (strain K12)) (UniProt P10408). Nature of the experiment: Assay to Identify E. coli SecA ATPase Inhibitors. The class given is functional. The note with it: 30 µM.
Experiment [2] deals with T1, Ubiquitin-activating enzyme e1, putative (Leishmania donovani (strain BPK282A1)) (UniProt E9BSI1).
T1 sequence (whole entry): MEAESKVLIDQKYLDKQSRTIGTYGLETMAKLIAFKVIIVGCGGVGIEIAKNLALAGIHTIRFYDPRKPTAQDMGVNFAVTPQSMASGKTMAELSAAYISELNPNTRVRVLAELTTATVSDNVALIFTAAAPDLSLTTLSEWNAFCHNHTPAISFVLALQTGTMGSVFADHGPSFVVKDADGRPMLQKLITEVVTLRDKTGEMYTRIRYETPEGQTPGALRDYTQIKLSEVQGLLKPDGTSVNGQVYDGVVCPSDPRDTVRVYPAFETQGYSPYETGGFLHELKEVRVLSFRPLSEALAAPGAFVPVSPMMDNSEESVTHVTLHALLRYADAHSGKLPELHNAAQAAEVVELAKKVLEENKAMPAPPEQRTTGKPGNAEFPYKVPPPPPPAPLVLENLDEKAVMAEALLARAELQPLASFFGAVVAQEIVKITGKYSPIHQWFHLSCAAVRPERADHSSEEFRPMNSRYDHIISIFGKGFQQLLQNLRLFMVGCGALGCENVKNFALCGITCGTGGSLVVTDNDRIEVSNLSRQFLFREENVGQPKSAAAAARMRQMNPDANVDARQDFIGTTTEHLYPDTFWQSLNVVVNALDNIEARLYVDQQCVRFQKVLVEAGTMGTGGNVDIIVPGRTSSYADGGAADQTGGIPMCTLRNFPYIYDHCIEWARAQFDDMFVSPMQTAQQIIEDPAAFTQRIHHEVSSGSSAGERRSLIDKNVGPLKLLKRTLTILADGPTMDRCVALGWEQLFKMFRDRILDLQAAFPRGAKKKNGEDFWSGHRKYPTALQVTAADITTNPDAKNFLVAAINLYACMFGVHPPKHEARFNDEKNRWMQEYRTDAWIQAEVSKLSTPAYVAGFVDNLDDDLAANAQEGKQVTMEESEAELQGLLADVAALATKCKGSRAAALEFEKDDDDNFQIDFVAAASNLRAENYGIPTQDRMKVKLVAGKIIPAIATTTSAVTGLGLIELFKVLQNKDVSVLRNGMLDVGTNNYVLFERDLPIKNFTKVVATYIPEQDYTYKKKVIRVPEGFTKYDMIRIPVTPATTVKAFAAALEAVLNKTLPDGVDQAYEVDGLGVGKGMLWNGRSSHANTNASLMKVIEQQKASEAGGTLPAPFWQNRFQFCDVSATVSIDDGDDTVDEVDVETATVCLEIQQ
In words: Leishmania donovani Ubiquitin Activating Enzyme (LdE1). The class given is functional. The note with it: 30 µM.

For experiment [3], the target named is AMP-activated protein kinase, AMPK (Homo sapiens) (UniProt P54646+O43741+P54619+Q9UGJ0+Q9Y478+Q13131+Q9UGI9). Nature of the experiment: AMP-dependent Kinase enzyme assay. An in vitro enzyme assay that detects ADP turnover that is directly proportional to AMPK activity. This uses naive AMPK that is activated during the assay with MK-8722. The class given is functional. To be noted: 30 µM.

Experiment [4] has as its target Sialic acid-binding Ig-like lectin 9 (Homo sapiens) (UniProt Q9Y336). In words: Hs-Siglec9 ALPHAscreen SOP 20170721. The note with it: 10 µM.
The subject of another experiment is Trypanosoma cruzi. Nature of the experiment: Trypanosoma cruzi phosphomannomutase and mannose-1-phosphate guanylyltransferase assay. The class given is functional. The note with it: 10 µM.
Experiment [5] concerns the target T2, Arginase-2, mitochondrial (Homo sapiens) (UniProt P78540).
T2 sequence (whole entry): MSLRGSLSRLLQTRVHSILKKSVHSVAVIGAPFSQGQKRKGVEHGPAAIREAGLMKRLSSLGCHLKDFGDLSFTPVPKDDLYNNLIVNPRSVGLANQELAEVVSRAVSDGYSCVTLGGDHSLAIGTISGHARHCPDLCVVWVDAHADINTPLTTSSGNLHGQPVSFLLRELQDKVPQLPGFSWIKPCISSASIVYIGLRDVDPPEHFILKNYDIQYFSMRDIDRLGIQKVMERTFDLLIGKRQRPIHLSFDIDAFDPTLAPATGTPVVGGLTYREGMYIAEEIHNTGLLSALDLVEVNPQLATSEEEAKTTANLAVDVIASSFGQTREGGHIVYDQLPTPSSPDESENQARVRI
In words: in vitro enzyme assay to detect the production of urea directly proportional to the activity of Arginase II. Also: in the data most compounds retested in dose-response had high values. The class given is functional. The note with it: 33.3 µM.

Experiment [6] concerns the target T3, Proteasome subunit beta (Trypanosoma cruzi) (UniProt O96673).
T3 sequence (whole entry): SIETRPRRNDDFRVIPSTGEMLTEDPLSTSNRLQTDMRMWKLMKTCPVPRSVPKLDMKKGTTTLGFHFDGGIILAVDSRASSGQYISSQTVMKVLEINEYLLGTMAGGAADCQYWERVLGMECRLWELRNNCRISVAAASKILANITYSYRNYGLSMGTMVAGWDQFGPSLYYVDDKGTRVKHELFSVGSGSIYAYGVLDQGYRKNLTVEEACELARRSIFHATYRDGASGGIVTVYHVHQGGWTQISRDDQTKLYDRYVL
In words: Trypanosoma cruzi proteasome chymotrypsin-like activity (TcProtChymo) assay. Also: in the data most compounds retested in dose-response had high values. The format is functional. The note with it: 9.37 µM.

Another experiment is filed under the species Homo sapiens. In words: To identify inhibition of the IFN signalling (Jak-Stat) pathway via expression of an eGFP reporter gene under the control of an IFN-stimulated response element (ISRE) containing MxA promoter. The note with it: 30 µM. The class given is functional. Background: Reporter assays use an easily measured gene product as a stand-in for the process of interest.

In experiment [7] the target is T4, Tyrosyl-tRNA synthetase, putative (Trypanosoma cruzi (strain CL Brener)) (UniProt Q4DSP6).
T4 sequence (whole entry): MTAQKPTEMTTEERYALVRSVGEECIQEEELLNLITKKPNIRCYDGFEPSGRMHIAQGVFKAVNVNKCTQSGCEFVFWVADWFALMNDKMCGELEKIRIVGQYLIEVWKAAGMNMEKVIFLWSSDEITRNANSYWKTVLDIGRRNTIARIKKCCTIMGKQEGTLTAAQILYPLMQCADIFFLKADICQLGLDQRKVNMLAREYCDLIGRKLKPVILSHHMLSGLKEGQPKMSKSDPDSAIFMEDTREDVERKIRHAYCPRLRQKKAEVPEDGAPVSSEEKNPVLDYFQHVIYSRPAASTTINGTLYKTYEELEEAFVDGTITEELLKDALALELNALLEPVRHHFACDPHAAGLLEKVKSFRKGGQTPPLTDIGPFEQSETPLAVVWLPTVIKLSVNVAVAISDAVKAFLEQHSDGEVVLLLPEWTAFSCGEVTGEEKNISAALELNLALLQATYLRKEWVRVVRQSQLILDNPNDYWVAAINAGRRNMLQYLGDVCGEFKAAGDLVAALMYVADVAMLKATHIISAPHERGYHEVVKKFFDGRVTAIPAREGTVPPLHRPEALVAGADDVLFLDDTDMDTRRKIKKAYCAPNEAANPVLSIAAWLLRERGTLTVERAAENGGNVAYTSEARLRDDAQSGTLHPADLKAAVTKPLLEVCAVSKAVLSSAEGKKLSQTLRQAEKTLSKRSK
In words: Trypanosoma cruzi tyrosyl tRNA synthetase (TcYRS) _High Tyrosine SOP. Also: in the data most compounds retested in dose-response had high values. The class given is functional. The note with it: 30 µM.

The target of experiment [8] is T4, Tyrosyl-tRNA synthetase, putative (Trypanosoma cruzi (strain CL Brener)). Nature of the experiment: Trypanosoma cruzi tyrosyl tRNA synthetase (TcYRS) SOP. The format is functional. To be noted: 30 µM.
Experiment [9] addresses Chromo domain-containing protein 1 (Saccharomyces cerevisiae (strain ATCC 204508 / S288c) (Baker's yeast)) (UniProt P32657). Nature of the experiment: ScCHD-1 Enzyme Inhibition Assay. Also: in the data most compounds retested in dose-response had high values. The format is functional. To be noted: 30 µM.

For some of these results: Measured potencies and affinities stand elsewhere.

Chain of Protein translocase subunit SecA (Escherichia coli (strain K12)) (P10408 whole entry): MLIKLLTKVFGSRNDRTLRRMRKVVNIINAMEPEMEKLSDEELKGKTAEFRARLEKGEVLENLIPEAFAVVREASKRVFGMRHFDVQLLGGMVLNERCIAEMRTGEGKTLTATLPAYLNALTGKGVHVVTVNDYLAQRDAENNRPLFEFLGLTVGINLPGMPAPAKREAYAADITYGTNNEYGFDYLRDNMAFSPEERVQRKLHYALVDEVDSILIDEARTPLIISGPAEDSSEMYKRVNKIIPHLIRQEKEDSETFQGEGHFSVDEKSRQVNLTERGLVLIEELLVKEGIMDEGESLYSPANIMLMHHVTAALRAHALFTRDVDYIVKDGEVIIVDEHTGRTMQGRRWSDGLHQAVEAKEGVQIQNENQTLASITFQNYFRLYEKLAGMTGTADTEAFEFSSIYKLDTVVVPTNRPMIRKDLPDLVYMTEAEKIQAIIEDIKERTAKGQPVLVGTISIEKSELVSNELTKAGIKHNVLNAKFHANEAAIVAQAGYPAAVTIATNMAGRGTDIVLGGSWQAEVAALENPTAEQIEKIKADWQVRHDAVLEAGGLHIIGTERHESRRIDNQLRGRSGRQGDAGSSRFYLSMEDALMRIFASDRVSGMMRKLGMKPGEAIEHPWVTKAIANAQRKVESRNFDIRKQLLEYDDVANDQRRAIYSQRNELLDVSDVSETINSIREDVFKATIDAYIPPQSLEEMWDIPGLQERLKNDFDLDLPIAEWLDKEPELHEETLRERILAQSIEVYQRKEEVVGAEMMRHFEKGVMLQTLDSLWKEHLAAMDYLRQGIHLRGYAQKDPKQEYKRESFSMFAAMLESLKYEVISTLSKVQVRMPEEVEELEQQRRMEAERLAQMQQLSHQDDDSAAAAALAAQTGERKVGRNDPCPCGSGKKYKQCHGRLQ
Chain of Chromo domain-containing protein 1 (Saccharomyces cerevisiae (strain ATCC 204508 / S288c) (Baker's yeast)) (P32657 whole entry, the tested form may be a part): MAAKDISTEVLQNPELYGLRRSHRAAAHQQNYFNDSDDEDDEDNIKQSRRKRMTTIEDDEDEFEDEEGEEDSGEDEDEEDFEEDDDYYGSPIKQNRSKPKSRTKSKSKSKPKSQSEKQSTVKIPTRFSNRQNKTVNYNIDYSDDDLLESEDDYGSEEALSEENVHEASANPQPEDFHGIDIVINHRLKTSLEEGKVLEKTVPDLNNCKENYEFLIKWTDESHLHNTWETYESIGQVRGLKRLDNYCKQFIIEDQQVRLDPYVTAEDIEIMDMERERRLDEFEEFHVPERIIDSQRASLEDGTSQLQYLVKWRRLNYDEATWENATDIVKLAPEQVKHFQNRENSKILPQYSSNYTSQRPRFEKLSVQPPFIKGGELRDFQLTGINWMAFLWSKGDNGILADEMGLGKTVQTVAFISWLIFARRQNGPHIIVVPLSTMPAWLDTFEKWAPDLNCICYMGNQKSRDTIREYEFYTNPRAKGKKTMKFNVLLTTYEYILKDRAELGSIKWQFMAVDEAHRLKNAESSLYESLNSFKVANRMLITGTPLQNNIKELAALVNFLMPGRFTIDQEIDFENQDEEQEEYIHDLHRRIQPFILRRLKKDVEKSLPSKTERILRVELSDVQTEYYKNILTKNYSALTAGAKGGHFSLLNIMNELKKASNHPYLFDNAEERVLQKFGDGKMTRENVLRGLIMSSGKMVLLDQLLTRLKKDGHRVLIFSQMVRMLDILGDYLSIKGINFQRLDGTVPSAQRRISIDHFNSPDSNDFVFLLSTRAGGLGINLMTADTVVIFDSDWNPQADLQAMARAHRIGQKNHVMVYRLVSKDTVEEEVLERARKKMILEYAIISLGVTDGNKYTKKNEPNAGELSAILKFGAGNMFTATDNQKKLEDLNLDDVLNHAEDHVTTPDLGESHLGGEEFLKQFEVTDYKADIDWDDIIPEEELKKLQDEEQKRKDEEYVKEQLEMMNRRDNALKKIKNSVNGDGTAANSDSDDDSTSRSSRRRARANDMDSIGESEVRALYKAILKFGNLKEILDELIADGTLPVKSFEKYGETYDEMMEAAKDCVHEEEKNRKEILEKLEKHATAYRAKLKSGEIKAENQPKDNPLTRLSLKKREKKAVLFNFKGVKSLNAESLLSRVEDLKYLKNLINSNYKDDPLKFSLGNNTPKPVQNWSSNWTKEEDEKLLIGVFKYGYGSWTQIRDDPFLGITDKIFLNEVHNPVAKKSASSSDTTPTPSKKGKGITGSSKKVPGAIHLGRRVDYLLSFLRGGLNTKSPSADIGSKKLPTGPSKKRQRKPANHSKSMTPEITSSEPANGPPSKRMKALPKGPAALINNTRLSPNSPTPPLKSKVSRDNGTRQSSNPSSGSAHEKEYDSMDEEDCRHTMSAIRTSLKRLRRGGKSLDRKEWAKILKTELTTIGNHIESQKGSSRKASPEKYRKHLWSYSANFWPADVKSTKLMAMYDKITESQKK
Chain of Sialic acid-binding Ig-like lectin 9 (Homo sapiens) (Q9Y336 whole entry): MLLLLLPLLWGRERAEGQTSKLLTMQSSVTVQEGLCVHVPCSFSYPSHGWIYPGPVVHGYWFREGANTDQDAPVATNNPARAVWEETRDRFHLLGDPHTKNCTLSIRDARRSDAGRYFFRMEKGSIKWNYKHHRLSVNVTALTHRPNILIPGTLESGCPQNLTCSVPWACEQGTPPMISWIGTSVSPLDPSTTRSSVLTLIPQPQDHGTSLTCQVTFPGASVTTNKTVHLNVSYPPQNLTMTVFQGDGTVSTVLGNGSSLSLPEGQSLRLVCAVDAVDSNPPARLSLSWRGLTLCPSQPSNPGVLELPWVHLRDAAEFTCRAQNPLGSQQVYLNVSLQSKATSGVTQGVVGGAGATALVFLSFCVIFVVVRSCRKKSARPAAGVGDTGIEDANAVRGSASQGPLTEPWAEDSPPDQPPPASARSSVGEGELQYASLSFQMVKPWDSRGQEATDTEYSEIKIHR

On to `COC(=O)C(NC(=O)COC1CCCC1)c1cc(F)ccc1F` (stereo unspecified), for which the Percent Effect in experiment [1] is -6.55%; in experiment [2], 7.79%; in [3] it was -4.98%; in experiment [4] it was 20.1%; with Trypanosoma cruzi it was 5.06%; in experiment [5] it was -7.83%. For the same compound, the Percent Effect in experiment [6] was 2.7%; in the experiment filed under Homo sapiens, -0.885%; in experiment [7], 4.85%; in experiment [8], 21.9%; in experiment [9] it was -9.9%.

As to `CC(C)Cc1nc(OCC(=O)O)c(C#N)c2c1CCC2`, the Percent Effect is 1.44% in experiment [1]; 9.33% in [2]; -5.52% in experiment [3]; -3.77% in experiment [4]; 1.57% with Trypanosoma cruzi; -2.29% in experiment [5]. The Percent Effect is 9.24% in experiment [6]; 3.54% in the experiment listed under Homo sapiens; -1.06% in [7]; 2.56% in experiment [8]; -8.05% in experiment [9].

Consider `CCc1cccc(N2CCC(NC(=O)c3cc[nH]n3)CC2)c1`, for which the Percent Effect in experiment [1] is -4.19%; in experiment [2], 6.33%; in experiment [3] it was 8.15%; in experiment [4], -6.72%; in the experiment with Trypanosoma cruzi it was -3.59%; in [5] it was -5.38%. For the same compound, the Percent Effect in experiment [6] is 11.2%; in the experiment filed under Homo sapiens, 28.6%; in experiment [7], 2.08%; in [8], 5.06%; in [9], -20.9%.

For `CCOC(=O)N1CCN(c2nc(NCCCO)c3ccccc3n2)CC1`, the Percent Effect is -3.88% in experiment [1]; -1.33% in [2]; 5.25% in experiment [3]; 7.39% in [4]; 5.5% in the experiment on Trypanosoma cruzi; -0.88% in experiment [5]. Also, the Percent Effect in experiment [6] is 0.739%; in the experiment filed under Homo sapiens, 15.2%; in experiment [7] it was 2.12%; in experiment [8], 5.13%; in experiment [9], -3.87%.

With `O=C(NCc1ccoc1)NC1CCCN(c2ncccn2)C1` (stereo unspecified), the Percent Effect in [1] is -3.31%; in [2], 7.89%; in [3], 6.88%; in experiment [4], 0.569%; in the experiment on Trypanosoma cruzi, 4.97%; in experiment [5], -8.28%. Moreover, the Percent Effect was 15.8% in experiment [6]; 20.9% in the experiment filed under Homo sapiens; 3.19% in experiment [7]; 13% in experiment [8]; -3.64% in experiment [9].

For the compound `CC(=O)N1CCC(C(=O)NCCN2CCCCC2)CC1`, the Percent Effect in [1] is -1.49%; in experiment [2], 9.72%; in experiment [3] it was -3.56%; in experiment [4] it was -2.74%; in the experiment with Trypanosoma cruzi it was 0.875%; in experiment [5], 1.77%. For the same compound, the Percent Effect was 17.5% in [6]; -6.46% in the experiment filed under Homo sapiens; 4.21% in experiment [7]; 5.13% in experiment [8]; -2.32% in experiment [9].

Regarding `COCCc1noc(CN2CCCC(Cn3nc(C)nc3C)C2)n1` (stereo unspecified), the Percent Effect was -3.69% in experiment [1]; 16.2% in experiment [2]; -5.81% in [3]; 6.95% in experiment [4]; 0.472% in the experiment on Trypanosoma cruzi; -7.62% in experiment [5]. For the same compound, the Percent Effect in experiment [6] was 3.6%; in the experiment listed under Homo sapiens it was 8.21%; in experiment [7] it was 10.3%; in experiment [8], 23.5%; in experiment [9], -11.8%.

As for `NC(=O)c1ccc2c(c1)nc1n2CCN(Cc2ccccc2)C1`, the Percent Effect in experiment [1] was -6.79%; in experiment [2], 15.8%; in [3], 5.45%; in [4], 5.68%; in the experiment on Trypanosoma cruzi, 3.8%; in experiment [5] it was -20.1%. Moreover, the Percent Effect in experiment [6] came to 12%; in the experiment listed under Homo sapiens, 5.05%; in experiment [7], 4.25%; in experiment [8], 10.4%; in experiment [9], 6.79%.

On to `O=C(Nc1nncs1)NC1CCOc2ccccc21` (stereo unspecified), for which the Percent Effect in experiment [1] is -3.81%; in experiment [2], 2.74%; in [3] it was 5.12%; in [4], -2.09%; in the experiment with Trypanosoma cruzi it was -6.55%; in experiment [5], -0.399%. Further, the Percent Effect was 9.85% in experiment [6]; 17% in the experiment listed under Homo sapiens; 2.08% in experiment [7]; 13.6% in experiment [8]; -8.1% in experiment [9].

For `Cc1cc(N2CCN(Cc3nccn3C)CC2)cc(C)n1`, the Percent Effect was -3.69% in experiment [1]; 1.39% in experiment [2]; -5.16% in experiment [3]; -5.41% in experiment [4]; -5.93% in the experiment with Trypanosoma cruzi; -0.883% in experiment [5]. Besides, the Percent Effect in experiment [6] is 12.1%; in the experiment listed under Homo sapiens, -10.6%; in [7] it was 0%; in [8] it was -2.56%; in [9] it was -1.23%.

With `Cc1cc(C)c(CNC(=O)N(C)CC2CCCCO2)c(=O)[nH]1` (stereo unspecified), the Percent Effect in [1] is -3.05%; in experiment [2], 7.89%; in [3], 2.98%; in [4], -2.11%; in the experiment with Trypanosoma cruzi, -8.84%; in [5] it was 3.06%. Further, the Percent Effect was 14.2% in experiment [6]; 30.1% in the experiment listed under Homo sapiens; 4.41% in experiment [7]; 9.76% in [8]; -2.04% in experiment [9].
